Measured values reported in ChEMBL document CHEMBL1961873, “Compounds: GSK PKIS; Assays: Nanosyn kinase panel” (2012).

Experiments:
[1] = biological target: Tyrosine-protein kinase Fyn (Homo sapiens) (UniProt P06241); settings: at 1 µM
[2] = biological target: Tyrosine-protein kinase HCK (Homo sapiens) (UniProt P08631); settings: at 0.1 µM
[3] = biological target: Tyrosine-protein kinase HCK (Homo sapiens) (UniProt P08631); settings: at 1 µM
[4] = biological target: Insulin-like growth factor 1 receptor (Homo sapiens) (UniProt P08069); settings: at 0.1 µM
[5] = biological target: Insulin-like growth factor 1 receptor (Homo sapiens) (UniProt P08069); settings: at 1 µM
[6] = biological target: Insulin receptor (Homo sapiens) (UniProt P06213); settings: at 0.1 µM
[7] = biological target: Insulin receptor (Homo sapiens) (UniProt P06213); settings: at 1 µM
[8] = biological target: Insulin receptor-related protein (Homo sapiens) (UniProt P14616); settings: at 0.1 µM
[9] = biological target: Insulin receptor-related protein (Homo sapiens) (UniProt P14616); settings: at 1 µM
[10] = biological target: T1, Tyrosine-protein kinase ITK/TSK (Homo sapiens) (UniProt Q08881); settings: at 0.1 µM
T1 sequence (whole entry): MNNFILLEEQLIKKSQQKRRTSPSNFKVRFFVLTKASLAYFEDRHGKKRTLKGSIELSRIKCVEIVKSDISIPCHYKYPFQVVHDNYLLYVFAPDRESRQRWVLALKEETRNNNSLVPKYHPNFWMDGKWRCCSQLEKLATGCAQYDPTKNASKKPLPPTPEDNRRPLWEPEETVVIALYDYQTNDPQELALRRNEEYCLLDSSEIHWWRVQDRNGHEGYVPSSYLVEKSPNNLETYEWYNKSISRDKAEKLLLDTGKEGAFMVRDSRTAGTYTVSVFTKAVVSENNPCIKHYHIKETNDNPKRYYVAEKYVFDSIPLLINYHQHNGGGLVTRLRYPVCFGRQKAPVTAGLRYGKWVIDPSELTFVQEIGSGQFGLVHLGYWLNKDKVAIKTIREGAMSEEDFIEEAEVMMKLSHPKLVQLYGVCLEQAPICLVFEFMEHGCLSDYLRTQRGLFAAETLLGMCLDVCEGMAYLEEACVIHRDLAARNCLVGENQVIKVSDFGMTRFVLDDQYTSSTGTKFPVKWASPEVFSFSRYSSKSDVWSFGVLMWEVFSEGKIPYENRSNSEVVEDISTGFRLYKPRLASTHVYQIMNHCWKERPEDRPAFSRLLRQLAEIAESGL

[11] = biological target: T1, Tyrosine-protein kinase ITK/TSK (Homo sapiens); settings: at 1 µM
[12] = biological target: Tyrosine-protein kinase JAK1 (Homo sapiens) (UniProt P23458); settings: at 0.1 µM
Sequence of Tyrosine-protein kinase JAK1 (Homo sapiens) (P23458 whole entry): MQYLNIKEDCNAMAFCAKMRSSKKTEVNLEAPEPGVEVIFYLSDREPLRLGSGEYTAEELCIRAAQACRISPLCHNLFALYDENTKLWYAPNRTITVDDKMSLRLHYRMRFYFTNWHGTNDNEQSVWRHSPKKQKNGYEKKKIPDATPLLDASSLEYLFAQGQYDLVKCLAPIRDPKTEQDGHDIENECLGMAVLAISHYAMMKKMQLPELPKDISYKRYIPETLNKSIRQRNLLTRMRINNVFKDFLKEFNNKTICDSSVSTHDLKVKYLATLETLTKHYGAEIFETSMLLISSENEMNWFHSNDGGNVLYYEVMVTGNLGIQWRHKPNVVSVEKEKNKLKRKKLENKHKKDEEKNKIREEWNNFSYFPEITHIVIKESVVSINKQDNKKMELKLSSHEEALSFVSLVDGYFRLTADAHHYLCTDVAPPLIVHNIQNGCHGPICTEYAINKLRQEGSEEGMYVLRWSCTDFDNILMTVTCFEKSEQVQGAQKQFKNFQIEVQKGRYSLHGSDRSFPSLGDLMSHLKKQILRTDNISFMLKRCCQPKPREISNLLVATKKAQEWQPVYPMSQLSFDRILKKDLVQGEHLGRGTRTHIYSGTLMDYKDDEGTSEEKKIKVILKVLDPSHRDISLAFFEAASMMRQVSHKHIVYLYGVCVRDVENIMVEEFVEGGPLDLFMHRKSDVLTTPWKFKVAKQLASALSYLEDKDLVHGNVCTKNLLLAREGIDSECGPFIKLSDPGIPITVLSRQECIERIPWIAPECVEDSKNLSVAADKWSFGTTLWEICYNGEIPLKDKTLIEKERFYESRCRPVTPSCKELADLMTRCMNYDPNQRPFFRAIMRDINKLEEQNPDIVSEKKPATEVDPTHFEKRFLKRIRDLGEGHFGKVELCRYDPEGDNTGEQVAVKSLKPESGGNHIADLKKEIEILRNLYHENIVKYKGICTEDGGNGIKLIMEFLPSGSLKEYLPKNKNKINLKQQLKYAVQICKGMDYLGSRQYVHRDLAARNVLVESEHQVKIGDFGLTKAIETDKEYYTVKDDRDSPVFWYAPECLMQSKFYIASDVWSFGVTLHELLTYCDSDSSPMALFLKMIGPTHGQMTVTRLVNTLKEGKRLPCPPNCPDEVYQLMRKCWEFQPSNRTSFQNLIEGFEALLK

[13] = biological target: Tyrosine-protein kinase JAK1 (Homo sapiens) (UniProt P23458); settings: at 1 µM
[14] = biological target: Tyrosine-protein kinase JAK2 (Homo sapiens) (UniProt O60674); settings: at 0.1 µM
[15] = biological target: Tyrosine-protein kinase JAK2 (Homo sapiens) (UniProt O60674); settings: at 1 µM
[16] = biological target: T2, Tyrosine-protein kinase JAK3 (Homo sapiens) (UniProt P52333); settings: at 0.1 µM
T2 sequence (whole entry): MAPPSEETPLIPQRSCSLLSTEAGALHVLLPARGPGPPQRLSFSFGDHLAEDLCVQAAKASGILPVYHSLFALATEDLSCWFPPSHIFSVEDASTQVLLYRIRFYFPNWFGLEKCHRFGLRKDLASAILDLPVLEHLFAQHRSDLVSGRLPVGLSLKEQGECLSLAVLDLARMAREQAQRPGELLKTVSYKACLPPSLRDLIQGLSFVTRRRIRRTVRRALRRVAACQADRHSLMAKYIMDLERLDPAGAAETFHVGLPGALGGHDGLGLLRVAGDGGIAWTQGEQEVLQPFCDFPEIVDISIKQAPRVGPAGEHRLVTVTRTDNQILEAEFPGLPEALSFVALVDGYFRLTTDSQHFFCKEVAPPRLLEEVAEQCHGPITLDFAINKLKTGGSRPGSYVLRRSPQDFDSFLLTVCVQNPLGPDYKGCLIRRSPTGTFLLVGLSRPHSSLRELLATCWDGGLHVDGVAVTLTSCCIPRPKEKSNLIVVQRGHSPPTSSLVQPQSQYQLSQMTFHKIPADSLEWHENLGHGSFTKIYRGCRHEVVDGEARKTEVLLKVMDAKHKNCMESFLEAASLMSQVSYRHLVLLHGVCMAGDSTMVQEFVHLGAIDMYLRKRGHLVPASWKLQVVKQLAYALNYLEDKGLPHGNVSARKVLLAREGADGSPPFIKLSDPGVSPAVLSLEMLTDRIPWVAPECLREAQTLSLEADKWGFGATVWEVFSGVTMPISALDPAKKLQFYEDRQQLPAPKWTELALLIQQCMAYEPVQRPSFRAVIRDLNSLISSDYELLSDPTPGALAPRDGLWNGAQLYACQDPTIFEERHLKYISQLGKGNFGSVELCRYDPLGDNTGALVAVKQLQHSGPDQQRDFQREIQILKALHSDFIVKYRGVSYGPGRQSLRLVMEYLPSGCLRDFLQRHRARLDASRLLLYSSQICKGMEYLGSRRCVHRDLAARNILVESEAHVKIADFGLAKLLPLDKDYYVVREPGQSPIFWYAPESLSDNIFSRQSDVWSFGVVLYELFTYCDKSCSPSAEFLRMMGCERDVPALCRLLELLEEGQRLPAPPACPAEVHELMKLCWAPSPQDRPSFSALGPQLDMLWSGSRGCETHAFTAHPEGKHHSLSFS

[17] = biological target: T2, Tyrosine-protein kinase JAK3 (Homo sapiens); settings: at 1 µM
[18] = biological target: Vascular endothelial growth factor receptor 2 (Homo sapiens) (UniProt P35968); settings: at 0.1 µM
Sequence of Vascular endothelial growth factor receptor 2 (Homo sapiens) (P35968 whole entry): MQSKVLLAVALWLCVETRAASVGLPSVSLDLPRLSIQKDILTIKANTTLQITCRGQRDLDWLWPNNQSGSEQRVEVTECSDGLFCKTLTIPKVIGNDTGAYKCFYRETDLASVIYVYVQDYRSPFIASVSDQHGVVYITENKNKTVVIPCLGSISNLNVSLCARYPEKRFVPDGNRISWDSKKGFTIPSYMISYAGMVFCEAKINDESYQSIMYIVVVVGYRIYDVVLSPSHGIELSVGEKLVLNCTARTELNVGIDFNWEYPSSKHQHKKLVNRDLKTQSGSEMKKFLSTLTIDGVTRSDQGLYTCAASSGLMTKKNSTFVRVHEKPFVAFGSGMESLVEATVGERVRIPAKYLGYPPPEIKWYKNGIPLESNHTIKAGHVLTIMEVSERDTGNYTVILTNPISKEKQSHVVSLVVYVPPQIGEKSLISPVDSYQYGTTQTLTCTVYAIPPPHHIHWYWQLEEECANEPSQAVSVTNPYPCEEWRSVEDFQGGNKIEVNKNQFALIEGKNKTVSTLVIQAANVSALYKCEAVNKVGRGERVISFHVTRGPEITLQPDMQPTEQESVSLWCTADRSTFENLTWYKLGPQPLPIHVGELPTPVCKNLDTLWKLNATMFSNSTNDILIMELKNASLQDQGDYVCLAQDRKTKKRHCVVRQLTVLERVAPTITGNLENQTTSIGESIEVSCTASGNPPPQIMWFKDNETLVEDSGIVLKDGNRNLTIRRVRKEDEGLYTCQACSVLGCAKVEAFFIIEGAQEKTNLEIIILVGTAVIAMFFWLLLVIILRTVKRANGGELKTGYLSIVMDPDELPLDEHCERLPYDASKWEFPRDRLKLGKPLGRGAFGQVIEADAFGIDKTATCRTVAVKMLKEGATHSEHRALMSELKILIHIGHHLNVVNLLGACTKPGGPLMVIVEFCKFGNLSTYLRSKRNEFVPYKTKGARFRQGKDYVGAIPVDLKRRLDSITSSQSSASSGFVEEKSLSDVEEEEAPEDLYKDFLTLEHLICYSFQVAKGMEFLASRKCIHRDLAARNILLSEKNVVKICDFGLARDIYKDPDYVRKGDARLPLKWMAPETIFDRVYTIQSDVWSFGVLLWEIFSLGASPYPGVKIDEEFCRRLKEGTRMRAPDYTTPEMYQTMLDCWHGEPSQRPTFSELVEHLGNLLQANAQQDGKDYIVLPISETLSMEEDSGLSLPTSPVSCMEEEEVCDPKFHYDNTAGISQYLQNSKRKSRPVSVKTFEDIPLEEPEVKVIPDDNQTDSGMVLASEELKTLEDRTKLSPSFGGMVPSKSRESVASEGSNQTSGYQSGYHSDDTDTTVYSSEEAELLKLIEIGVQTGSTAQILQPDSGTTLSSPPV

[19] = biological target: Vascular endothelial growth factor receptor 2 (Homo sapiens) (UniProt P35968); settings: at 1 µM
[20] = biological target: Mast/stem cell growth factor receptor Kit (Homo sapiens) (UniProt P10721); settings: at 0.1 µM;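 further: values are mean inhibition of KIT, from the GSK PKIS dataset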
Sequence of Mast/stem cell growth factor receptor Kit (Homo sapiens) (P10721 whole entry): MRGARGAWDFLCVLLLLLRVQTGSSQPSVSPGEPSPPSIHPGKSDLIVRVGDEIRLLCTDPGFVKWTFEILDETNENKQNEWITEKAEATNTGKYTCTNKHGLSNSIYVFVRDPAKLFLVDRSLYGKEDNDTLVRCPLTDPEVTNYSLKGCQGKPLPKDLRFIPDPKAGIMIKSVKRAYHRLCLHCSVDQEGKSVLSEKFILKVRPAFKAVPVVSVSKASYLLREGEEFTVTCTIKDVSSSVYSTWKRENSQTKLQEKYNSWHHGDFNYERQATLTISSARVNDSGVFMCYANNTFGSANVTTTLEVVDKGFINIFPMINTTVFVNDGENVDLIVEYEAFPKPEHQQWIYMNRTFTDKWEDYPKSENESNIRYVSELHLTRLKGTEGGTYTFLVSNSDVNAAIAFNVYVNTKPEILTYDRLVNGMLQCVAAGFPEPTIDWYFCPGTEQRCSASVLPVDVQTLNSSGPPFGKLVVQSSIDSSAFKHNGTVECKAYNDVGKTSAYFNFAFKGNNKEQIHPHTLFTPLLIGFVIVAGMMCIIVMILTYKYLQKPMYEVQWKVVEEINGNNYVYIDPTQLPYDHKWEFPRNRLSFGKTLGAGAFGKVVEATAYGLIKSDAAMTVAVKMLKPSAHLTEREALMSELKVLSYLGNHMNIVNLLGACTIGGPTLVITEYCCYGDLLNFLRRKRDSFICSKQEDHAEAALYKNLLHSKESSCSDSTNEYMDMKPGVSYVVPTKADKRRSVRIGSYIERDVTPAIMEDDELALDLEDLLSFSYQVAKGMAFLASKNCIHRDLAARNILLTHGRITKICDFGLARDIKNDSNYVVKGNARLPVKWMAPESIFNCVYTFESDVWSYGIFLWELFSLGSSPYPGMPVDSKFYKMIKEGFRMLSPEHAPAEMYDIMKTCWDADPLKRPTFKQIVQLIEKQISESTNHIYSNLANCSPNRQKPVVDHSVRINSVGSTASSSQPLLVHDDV

Sequence of Tyrosine-protein kinase HCK (Homo sapiens) (P08631 2-526 limits assumed): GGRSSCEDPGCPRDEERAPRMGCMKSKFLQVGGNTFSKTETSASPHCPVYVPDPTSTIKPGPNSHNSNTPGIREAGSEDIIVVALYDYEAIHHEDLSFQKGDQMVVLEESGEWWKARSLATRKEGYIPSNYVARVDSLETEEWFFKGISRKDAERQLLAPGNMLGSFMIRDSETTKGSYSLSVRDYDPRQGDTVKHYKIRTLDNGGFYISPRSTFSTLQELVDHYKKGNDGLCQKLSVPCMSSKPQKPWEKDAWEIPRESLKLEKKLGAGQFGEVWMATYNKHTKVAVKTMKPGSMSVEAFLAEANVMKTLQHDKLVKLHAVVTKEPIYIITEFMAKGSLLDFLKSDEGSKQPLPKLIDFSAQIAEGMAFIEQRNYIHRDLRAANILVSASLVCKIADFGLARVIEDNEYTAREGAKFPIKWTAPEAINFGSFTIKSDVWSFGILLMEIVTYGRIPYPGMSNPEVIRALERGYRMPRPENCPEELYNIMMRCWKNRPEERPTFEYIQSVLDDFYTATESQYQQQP
Sequence of Tyrosine-protein kinase Fyn (Homo sapiens) (P06241 2-537 limits assumed): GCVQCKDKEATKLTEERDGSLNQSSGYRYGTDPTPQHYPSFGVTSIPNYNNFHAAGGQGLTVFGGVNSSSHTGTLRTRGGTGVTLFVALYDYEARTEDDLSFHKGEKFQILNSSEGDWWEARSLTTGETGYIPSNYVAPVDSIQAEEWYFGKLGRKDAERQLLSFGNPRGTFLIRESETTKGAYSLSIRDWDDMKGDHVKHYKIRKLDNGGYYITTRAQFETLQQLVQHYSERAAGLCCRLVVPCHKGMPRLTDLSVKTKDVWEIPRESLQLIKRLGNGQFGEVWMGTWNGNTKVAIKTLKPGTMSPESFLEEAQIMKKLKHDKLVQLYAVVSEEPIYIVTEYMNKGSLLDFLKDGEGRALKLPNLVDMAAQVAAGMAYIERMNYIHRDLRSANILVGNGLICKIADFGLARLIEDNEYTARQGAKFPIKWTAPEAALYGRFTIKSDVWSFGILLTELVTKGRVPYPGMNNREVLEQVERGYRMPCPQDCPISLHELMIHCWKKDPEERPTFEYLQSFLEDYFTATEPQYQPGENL

| SMILES | inhibition [1] [%] | inhibition [2] [%] | inhibition [3] [%] | inhibition [4] [%] | inhibition [5] [%] | inhibition [6] [%] | inhibition [7] [%] | inhibition [8] [%] | inhibition [9] [%] | inhibition [10] [%] | inhibition [11] [%] | inhibition [12] [%] | inhibition [13] [%] | inhibition [14] [%] | inhibition [15] [%] | inhibition [16] [%] | inhibition [17] [%] | inhibition [18] [%] | inhibition [19] [%] | inhibition [20] [%] |
| --- | --- | --- | --- | --- | --- | --- | --- | --- | --- | --- | --- | --- | --- | --- | --- | --- | --- | --- | --- | --- |
| CCn1c(-c2nonc2N)nc2c(C#CC(C)(C)O)nc(OC[C@@H](N)c3ccccc3)cc21 | 2.07 | 5.84 | 11.9 | 1.67 | 1.05 | -0.22 | -0.5 | 0.45 | 1.06 | 0.21 | 0.95 | -3.77 | 2.1 | 0.33 | 6.32 | 1.24 | 4.39 | 35.1 | 71.2 | -1.3 |
| Nc1nc(-c2ccc3c(c2)C(=Cc2cc(Br)c(O)c(Br)c2)C(=O)N3)cs1 | 8.82 | -1.41 | 7.14 | -1.89 | 0.82 |  | 1.87 | -3.05 | -2.21 | 0.01 | 1.31 | 0.76 | -0.48 | -0.72 | -1.87 | 1.19 | 2.02 | 1.8 | 11.3 | -0.22 |
| COC(=O)Nc1nc2cc(Oc3ccc(NC(=O)Nc4cccc(C(=O)O)c4)cc3)ccc2[nH]1 | 0.19 | 0.97 | 3.15 | -3.37 | -7.4 | 2.72 | 0.58 | 1.16 | 2.82 | -2.99 | -2.68 | 2.43 | 2.01 | -0.28 | 4.54 | -3.56 | 0.66 |  |  | 2.05 |
| CC(C)=Cc1cccc2c1/C(=N/Nc1ccc(S(N)(=O)=O)cc1)C(=O)N2 | 27.3 | 2.33 | 21.4 | 2.45 | 8.58 | 1.28 | 13.6 | 1.95 | 2.95 | 0.64 | 4.66 | 2.53 | 17.6 | 2.18 | 34.2 | 5.65 | 54.4 | 8.9 | 48.5 | 14.1 |
| COc1cc(C=NNc2ncnc3c2cnn3-c2ccccc2)ccc1O | 47.5 | 8.92 | 41.6 | 1.72 | 3.81 | 3.42 | 2.58 | 3.25 | 2.41 | 1.47 | 4.53 | 2.76 | 3.21 | 1.26 | 8.82 | -0.33 | 4.39 | 12.4 | 49.6 | 15 |
| COc1cc2ncn(-c3cc(O[C@@H](C)c4ccccc4Cl)c(C(N)=O)s3)c2cc1OC | 27.5 | 10.8 | 43.3 | -0.08 | 2.3 | 1.26 | 3.04 | 3.27 | 3.99 | 0.13 | 3.19 | 0.34 | 3.27 | 2.38 | 1.08 | -3.05 | 1.97 | 18 | 67.7 | 4.65 |
| CS(=O)(=O)CCNCc1nc(-c2ccc3ncnc(Nc4ccc(F)c(Cl)c4)c3c2)cs1 | 3.55 | 4.76 | 13.4 | 3.27 | 3.4 | -0.96 | -3.83 | 2.7 | 1.63 | 1.06 | 0.89 | 2.86 | 4.25 | 0.34 | 4.99 | -0.02 | 3.43 | 9.85 | 18.5 | 3.87 |
